# Laboratory results as given in PubChem BioAssay AID1224855 (National Center for Advancing Translational Sciences (NCATS), 2016).
# Results filed as inconclusive are left out. Values without a mark were called inactive. Calls of active or inactive are those of the source. Calls come from the whole dose curve; as a rule, active = well fitted inhibition curve with a large enough effect; inconclusive = small, poorly fitted or top-dose-only effect; inactive = no such curve, though single readings can be large or run the other way.
# Assay: Confirmation assay for measurement of the activity of small molecule inhibitors on Zika virus induced Caspase-3 activity in human iPSC derived neural progenitor cells (hNPCs)
# Conditions: hNPC ZIKV-induced caspase-3/7, Caspase-Glo luminescence, 6 h; series mostly up to 46.1 µM; activity, negative = inhibition: at the top concentration
# Excerpt: National Center for Advancing Translational Sciences [NCATS] Johns Hopkins University School of Medicine Florida State University Assay Overview: Increase in the Caspase-3 activity indicates an activation of apoptosis cell death pathway caused by Zika virus infection in certain types of neuronal cells including human neural progenitor cells (hNPCs), astrocytes, and astrocytoma cell line (SNB-19). This cell-based caspase-3 activity assay measures the increased caspase-3 activity in the human iPSC derived neural progenitor cells (hNPCs) after a 6-hour Zika virus infection with a luminescence readout. A decrease in the luminescence signal in this assay by small molecule treatment indicates an inhibitory effect of that small molecule on the Zika virus induced caspase-3 activity that may correlate with its effect on reduction of Zika virus caused cell death.
# Assay Protocol Summary: The medium for hNPCs consists of DMEM/F12, N2 supplement (ThermoFisher, Cat.# 17502048), NEAA (ThermoFisher, Cat. # 11140050), 2 ug/ml heparin, 2 uM cyclopamine, and B27 (ThermoFisher, Cat. # 17504044). A Caspase-Glo 3/7 assay kit (catalog number G8092; Promega, Madison, WI) was used to detect caspase-3 activity induced by Zika virus infection in human cells. The reagent mixture was reconstituted as described in the protocol from the manufacturer. Polystyrene tissue culture treated and PDL coated white plates were obtained from Greiner Bio-One (Monroe, NC). Cells were seeded in 384- or 1536-well assay plates and cultured at 37 C with 5% CO2 for 16 to 20 hours. The typical cell seeding density in the 1536-well plate assay is 350 cells/well in 3 ul medium for hNPCs in tissue culture treated plates. Compounds were added to cells and incubated for one hour before addition of ZIKV solution to cells (2 FFU/cell). After incubation at 37 C with 5% CO2 for 6 hours, the reagent mixture of Caspase-Glo 3/7 assay kit was added to each well, followed by incubation at room temperature for 30 minutes. The luminescence intensity of the assay plates was measured using a ViewLux plate reader (PerkinElmer). Data were normalized by using the cell-containing wells without ZIKV as a negative control (0% induction of caspase 3/7 activity) and wells containing ZIKV infected cells (Caspase-3 activity induced) as a positive control (100% induction of caspase 3 activity). The percentage inhibitions of the increased Caspase-3 activity by small molecule inhibitors were then calculated.
SMILES,"activity, negative = inhibition [%]",Potency
CC(C)N[C@@H]1CCn2c(=O)[nH]c3cccc(c32)[C@@H]1O,-9.33,
CC(C)[N+](C)(CCC(C(N)=O)(c1ccccc1)c1ccccc1)C(C)C,5.49,
COc1cccc2c1C(=O)c1c(O)c3c(c(O)c1C2=O)C[C@@](O)(C(=O)CO)CC3OC1CC(N2CCOC(OC)C2)C(O)C(C)O1 (some centres undefined),37.9,
O=S(=O)(CC1CS1)c1ccc(Oc2ccccc2)cc1 (centres undefined),38.7,
O=c1c2ccccc2[se]n1-c1ccccc1,,7.74 µM (active)
COP(=S)(OC)SCN1C(=O)c2ccccc2C1=O,-12.9,
Oc1ccc([C@H]2CNCc3c2ccc(O)c3O)cc1O,-7.08,
O=C1CCC[C@@H]2[C@H]3CCCN4CCC[C@@H](CN12)[C@@H]34,34.5,
CC[n+]1c(-c2ccccc2)c2cc(N)ccc2c2ccc(N)cc21,3.42,
O=C1C=CC[C@@H]2[C@H]3CCCN4CCC[C@@H](CN12)[C@@H]34,25.5,
COC1(CS(=O)c2ccccc2)CCN(CCc2c[nH]c3ccc(F)cc23)CC1 (centres undefined),6.59,
O=C(Nc1ccc(Br)cc1)c1cc(Br)cc(Br)c1O,,13.8 µM (active)
CC(C)[C@H]1C(=O)N[C@H](CO)Cc2c[nH]c3cccc(c23)N1C,-5.61,
CC(O)CN1CCN(CC(=O)[O-])CCN(CC(=O)[O-])CCN(CC(=O)[O-])CC1.[Gd+3] (centres undefined),6.07,
